Test results reported in PubChem BioAssay AID743289 (Broad Institute, 2014).
The other results are listed elsewhere or left out. Active and inactive are the calls of the source.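 How the source made its calls: active means compounds lowering fluorescence whose fitted half-maximal concentration is no more than twice their top tested dose; inconclusive means flat fit with 30 to 70% inhibition, or poor fit; inactive means the rest.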

Each compound was assayed against Caspase-1 (Homo sapiens) (UniProt P29466) (assay: human caspase-1 inhibitors, dose response, selectivity assay for caspase-6 inhibitor project, biochemical, Z-YVAD-R110 fluorescence, cherry-pick, set 2 (AID 743289)). Settings: purified caspase-1, Z-YVAD-R110 cleavage fluorescence; series mostly up to 35 µM.
Caspase-1 (Homo sapiens), sequence (P29466 whole entry, looked up): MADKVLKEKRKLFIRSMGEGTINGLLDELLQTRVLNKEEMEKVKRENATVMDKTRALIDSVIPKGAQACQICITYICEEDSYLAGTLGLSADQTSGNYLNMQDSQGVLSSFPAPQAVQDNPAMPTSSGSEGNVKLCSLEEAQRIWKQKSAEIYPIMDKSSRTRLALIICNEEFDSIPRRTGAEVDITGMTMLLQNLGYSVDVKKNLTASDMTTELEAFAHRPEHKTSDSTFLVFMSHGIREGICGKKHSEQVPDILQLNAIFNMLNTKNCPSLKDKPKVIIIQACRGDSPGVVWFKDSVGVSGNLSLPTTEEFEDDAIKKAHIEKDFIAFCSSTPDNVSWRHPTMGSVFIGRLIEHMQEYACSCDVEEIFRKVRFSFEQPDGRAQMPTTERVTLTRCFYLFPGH

outcome, inactive:
Cc1c(CCC(=O)O)c(=O)oc2c(C)c(OCc3ccccc3Cl)ccc12
O=c1ccc2c(-c3ccccc3S(=O)(=O)O)c3ccc(O)c(O)c3oc-2c1O
CCN(CC)CCCC(C)n1c2nc(=O)[nH]c(=O)c-2nc2cc(Cl)ccc21 (stereo not given)
COc1cc(NC(=O)COC(=O)c2ccc([N+](=O)[O-])s2)cc(OC)c1OC
CNS(=O)(=O)c1cccc(C(=O)OCC(=O)N2c3ccccc3NC(=O)C2(C)C)c1
